From PubChem
Compounds with a hit are over-represented: about 1.8% of the library has one in this group of screens.
NALP1 inh: inhibitors of NALP1 inflammasome in yeast | S. cerevisiae NALP1/ASC/caspase-1 growth, X-gal OD620, 72 h | inhibition, % at 10 µM | 280,000 compounds, 0.61% hits | AID 2071; in the data active = inhibition mostly above about 24%, no sharp cut-off; inactive = mostly below about 32%
Mot1-301 SUMO: inhibitors of SUMOylation pathway: yeast Mot1-301 growth rescue. S. cerevisiae Mot1-301 growth rescue, ATP luminescence, 38.5C; percent above DMSO median, 100 means doubled. growth rescue, % at 18.8 µM. 320,000 compounds, 1% hits. AID 2716;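 active = every valid replicate shows activation above 250% relative to neutral control wells; inactive = the rest, any valid replicate at or below 250%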;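 note: OY570 slx delta 5 strain wells were the positive control but not used for scaling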
PolyA inhibitor: inhibitors of polyadenylation in S. cerevisiae; S. cerevisiae SKY197-pL101 polyadenylation reporter, beta-gal luminescence; efflux-impaired pdr1/pdr3 knockout yeast; score 100 = 6 SD above DMSO; activity score, % at 12 µM; 300,000 compounds, 0.02% hits;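 active = lowest replicate activity score at least 50, where 100 means six control SD above control mean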;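 note: yeast exposed to compound for 9 h at 30 °C; higher score means more reporter readthrough which indicates perturbed polyadenylation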
NALP3 yeast inh: NALP3 inhibition in yeast. Yeast reconstituted NLRP3/ASC/caspase-1, beta-gal luminescence, 24 h. inhibition, % at 10 µM. 330,000 compounds, 0.39% hits. AID 2825;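 active = inhibition of 50% or more; inactive = inhibition below 50%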;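 note: plate controls were induced DMSO wells for no effect and uninduced yeast grown without galactose for full effect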
Yeast Mot1 SUMO: yeast SUMO pathway inhibition in dose response | shares compounds with Mot1-301 SUMO | S. cerevisiae Mot1-301 galactose growth, ATP luminescence, 24 h; -100 = growth of slx-deleted rescue strain | growth activity, percent, % at 42 µM | 2,300 tested, under 10 active | AID 493004;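 active = Signal drops as the depositor expects, and the fitted half-maximal dose is no more than ten times the top valid tested dose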;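 note: more negative values mean stronger growth rescue toward the control strain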
Starred values were filed as active, the others as inactive; · = no result shown; + = active, no number.

SMILES	NALP1 inh	Mot1-301 SUMO	PolyA inhibitor	NALP3 yeast inh	Yeast Mot1 SUMO
CC1(OC(=O)CCc2ccccc2)C(=O)C=C2C=C(c3ccc(C#N)cc3)N(c3ccccc3)C=C2C1=O (stereo unspecified)	5.4	10.8	3.7	12.9	·
COc1ccc(CC(=O)N2CCc3cc(OC)c(OC)cc3C2)cc1	14.2	-3.5	6.3	13.5	·
CCOC(=O)c1sc(N/N=C/c2ccc(N(C)C)cc2)nc1C	0.1	+	2.4	8.1	0.1
Cc1nc(SC(C)C(=O)Nc2c(C)n(C)n(-c3ccccc3)c2=O)nc(C)c1C (stereo unspecified)	·	-0.7	·	0.9	·
COc1ccc(NS(=O)(=O)c2ccc(N3CCCCC3)c(N)c2)cc1	·	8.1	·	8.0	·
CC(NC(=O)c1cnc2n(c1=O)CCS2)c1ccccc1 (stereo unspecified)	0.2	994.4*	6.2	-5.1	0.1
O=C(c1ccc(Br)cc1)C(CN1CCOCC1)c1ccccc1 (stereo unspecified)	39.3*	460.1*	-14.1	20.3	-1.2
Cc1cccc2nc3ccccc3cc12	·	576.4*	0.0	12.3	-0.6
COc1ccc(-c2cn3ccccc3n2)cc1	12.5	-20.5	7.1	31.6	·
O=C1NC(=O)N(Cc2ccccc2)C1=O	19.0	+	18.4	6.3	0.8
COc1ccc(C(C(=O)NCc2ccccc2)N(Cc2ccco2)C(=O)c2cnccn2)cc1 (stereo unspecified)	-0.8	-3.3	-3.1	-7.3	·
N#C/C(=N\Nc1ccc(F)cc1)C(=N)N1CCCCC1	-8.4	59.2	-9.2	15.2	·
Cc1nc(SCC(=O)NC(=O)NCc2ccccc2)nc(C)c1C	13.9	·	0.0	4.2	·
COC(=O)c1cccc(NC(=O)c2ccccc2)c1	9.2	-5.4	16.1	20.5	·
CC1=CC2=NC(=O)/C(=C\c3cc(C)n(-c4cccc(Cl)c4)c3C)C(=N)N2O1	23.0	11.0	9.3	7.2	·
CN(C)CC/C=C1/c2cc(F)ccc2Sc2ccc(Cl)cc21	·	738.2*	12.1	35.9	0.0
CC(C)CN(C(=O)COC(=O)c1ccc(C#N)cc1)C1CCS(=O)(=O)C1 (stereo unspecified)	·	11.4	·	5.3	·
Cc1csc(=NC(=O)c2ccccc2)n1Cc1ccco1	-1.9	11.0	-27.3	8.4	·
O=C(CCS(=O)(=O)c1ccc(Br)cc1)NCc1cccs1	7.0	-5.7	4.8	-2.7	·
CCCCOc1ccc(N=Cc2ccc[nH]2)cc1	18.7	8.8	2.2	11.6	·
Cc1ccc2c(c1)N(CC(=O)NCC1CCCO1)C(=O)C(C)O2 (stereo unspecified)	8.3	521.8*	19.7	20.7	0.3
CC(C)Sc1nc2c(c(=O)n(C)c(=O)n2C)n1Cc1ccc(Cl)cc1	25.7	-12.7	-10.1	12.0	·
COC(=O)C1(Cc2cc(-c3ccccc3)no2)CCN(C(=O)OC(C)(C)C)CC1	16.4	+	10.0	4.5	-0.2
C/C(N)=C(/C#N)C(=O)CSc1nnc(-c2ccccc2)n1C	-23.7	538.8*	-3.1	-2.1	-0.2
COC(=O)c1sc2ccccc2c1NC(=O)c1ccc(S(=O)(=O)N2CCCC(C)C2)cc1 (stereo unspecified)	29.5	511.3*	1.7	7.0	-0.2
SMILES	NALP1 inh	Mot1-301 SUMO	PolyA inhibitor	NALP3 yeast inh	Yeast Mot1 SUMO
COc1ccccc1NC(=S)NC(NC(=O)c1ccco1)C(Cl)(Cl)Cl (stereo unspecified)	9.4	-7.7	23.9	26.6	·
Cc1cccc(-n2cccc2)c1C#N	7.4	5.1	11.0	4.7	·
CC(=O)OCC(OC(C)=O)C(OC(C)=O)C(OC(C)=O)C(=O)Nc1ccccc1 (stereo unspecified)	-2.0	385.6*	-12.4	19.8	-0.2
CC(NC(=O)c1ccccc1)c1ccc(Br)cc1 (stereo unspecified)	20.4	-30.9	23.6	12.3	·
COc1cccc(CNC(=O)CCCn2nc(C)c3c(C)n(-c4ccccc4)nc3c2=O)c1	5.8	531.1*	17.4	-14.3	0.2
Cc1ccc(NC(=O)/C=N/OCC(=O)NCc2ccccc2Cl)cc1	·	464.4*	-12.5	6.7	0.2
O=C(Cc1ccc(Cl)cc1)NC(=S)Nc1ccccc1N1CCOCC1	38.8	814.7*	·	-5.6	-0.1
CCCNC(=O)CN(c1ccc(F)cc1)S(=O)(=O)c1ccc2c(c1)OCCO2	5.6	847.3*	-7.9	11.5	0.0
Cc1cc(C)cc(NC(=S)N(Cc2cccc(Br)c2)CC2CCC(C(=O)O)CC2)c1 (stereo unspecified)	-12.5	·	-0.4	10.4	·
CC(C)(C)c1ccc(S(=O)(=O)C(C)(C)C)cc1	-17.9	17.5	-23.1	23.3	·
NNc1nc2sc3c(c2c(=O)n1-c1ccccc1)CCCC3	2.4	638.7*	-9.7	14.9	0.4
O=C(CSc1nnnn1Cc1ccccc1)Nc1ccc2c(c1)OCO2	26.5	-4.0	7.6	-6.6	·
O=C(Nc1ccc(CN2CCOCC2)cc1)c1ccccc1F	9.9	49.7	-4.4	1.0	·
Cn1c(=O)nc2n(Cc3ccccc3)c3ccccc3cc-2c1=O	19.5	417.0*	-24.1	-4.9	-0.5
CCN(CCNC(=O)c1ccc2nc(-c3ccccc3NC(C)=O)c(=O)[nH]c2c1)c1ccccc1	3.9	13.5	7.7	8.0	·
Cc1cccc(N(Cc2ccccc2)C(=O)CSC(C)C(=O)Nc2cc(C)on2)c1 (stereo unspecified)	·	554.5*	5.9	18.0	0.0
COc1cc2ccccc2cc1C(=O)Nc1ccc(CN2CCOCC2)cc1	-2.8	393.6*	-4.3	29.8	-0.8
COc1ccc(CC(=O)Nc2cccc3ncccc23)cc1OC	4.0	-1.2	24.9	-0.1	·
Fc1ccccc1-n1cc(-c2ccccc2)[nH]c1=S	-12.6	450.1*	-0.6	7.0	-0.1
CC1=C(C(=O)Nc2ccccc2)C(c2ccccc2[N+](=O)[O-])NC(=O)N1 (stereo unspecified)	11.8	+	-6.3	19.5	-1.0
CSc1cccc(NC(=S)N(CCN(C)C)C(C)c2ccccn2)c1 (stereo unspecified)	-9.0	102.7	-22.7	2.0	·
Cc1ccc(NC(=O)Cn2c(O)c(N=NC(N)=S)c3ccccc32)cc1	-1.9	-6.8	-13.9	14.1	·
O=C(NCC1CCCO1)C1CC(c2ccc(Cl)c(Cl)c2)=NO1 (stereo unspecified)	8.4	869.9*	9.0	20.8	0.2
COc1ccc(N2CC(O)=C(c3nc(C)cs3)C2=N)cc1	10.3	-4.6	-24.9	12.4	·
COC(=O)C1CCN(S(=O)(=O)Cc2ccccc2)CC1	6.7	688.7*	7.4	18.1	0.3
CSc1cccc(NC(=S)N2CCC(c3ccccc3)C2)c1 (stereo unspecified)	-21.7	36.7	-7.1	33.5	·
NS(=O)(=O)c1cccc(NC(=O)CN2CCc3ccccc32)c1	-20.1	-9.3	16.3	4.1	·
Cc1ccc(-n2nc3c(=O)n(CCCC(=O)NCc4cccc(F)c4)nc(C)c3c2C)cc1	-3.7	597.4*	-5.6	6.3	-0.1
COc1ccc(C(=O)NNC(=O)OC(C)(C)C)cc1	·	-12.7	0.5	23.3	·
Nc1nc(SCC(=O)Nc2ccccc2Sc2ccccc2)n[nH]1	8.0	-0.8	11.2	2.9	·
